This experiment deals with furin, P09958. Briefly: furin cleavage Z-score vs untreated control; higher = more cleavage, active = 3.5 or more, inactive = 1 or less, 8 variable residues between constant flanks. The method, boiled down: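 The cleavage Z-score was derived for purified furin acting on 8-mer peptides held on magnetic beads and fused to a cDNA oligonucleotide. Digests lasted 7.5, 15 or 30 min at 1:10 enzyme:substrate in 50 mM HEPES pH 7.5 with CaCl2 and NaCl. Sequencing counts of released DNA, log-transformed against furin-free reactions, were lowess-adjusted and scaled by median absolute deviation.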
Sequence of furin, P09958 (P09958 whole entry, the tested form may be a part): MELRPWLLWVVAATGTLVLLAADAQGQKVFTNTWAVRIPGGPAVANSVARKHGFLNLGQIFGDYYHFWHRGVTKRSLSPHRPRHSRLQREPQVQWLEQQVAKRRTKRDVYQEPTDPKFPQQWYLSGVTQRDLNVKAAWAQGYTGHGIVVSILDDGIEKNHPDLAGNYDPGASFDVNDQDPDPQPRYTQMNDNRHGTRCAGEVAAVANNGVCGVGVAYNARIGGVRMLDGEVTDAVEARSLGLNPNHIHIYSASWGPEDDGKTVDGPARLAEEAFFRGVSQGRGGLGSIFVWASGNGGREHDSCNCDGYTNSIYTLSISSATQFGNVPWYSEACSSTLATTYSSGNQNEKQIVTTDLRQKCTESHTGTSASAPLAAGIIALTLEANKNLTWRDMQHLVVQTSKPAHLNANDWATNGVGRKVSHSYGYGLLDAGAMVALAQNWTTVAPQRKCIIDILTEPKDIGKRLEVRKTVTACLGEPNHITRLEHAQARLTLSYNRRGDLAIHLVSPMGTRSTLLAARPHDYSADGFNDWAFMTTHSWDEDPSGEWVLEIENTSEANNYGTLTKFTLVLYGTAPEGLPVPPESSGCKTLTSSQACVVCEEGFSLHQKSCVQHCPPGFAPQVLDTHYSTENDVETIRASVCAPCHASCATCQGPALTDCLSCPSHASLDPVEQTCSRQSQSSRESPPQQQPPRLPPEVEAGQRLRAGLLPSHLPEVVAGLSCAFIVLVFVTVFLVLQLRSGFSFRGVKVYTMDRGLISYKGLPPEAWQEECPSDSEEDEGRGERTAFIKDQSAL

The other results are listed elsewhere or left out. The true hit rate is not given.

B1: HC373 (peptide)
chain: CATALNCNDSAGNASASA
Turning to B1, the “furin cleavage Z-score” value reads like this: (7.5 min) -0.291 (inactive); (15 min) 1.13; (30 min) -0.956 (inactive).

B2: HC798 (peptide)
chain: CADPNIRTGVAGNASASA
Turning to B2, the “furin cleavage Z-score” value by setting is: (7.5 min) -0.151 (inactive); (15 min) 0.395 (inactive); (30 min) 0.163 (inactive).

B3: HC71 (peptide)
chain: CATTPCKGSWAGNASASA
As to B3, the “furin cleavage Z-score” value runs as follows: (7.5 min) 1.27; (15 min) 0.748 (inactive); (30 min) 0.0767 (inactive).

B4: HC1781 (peptide)
chain: CAMEECSQHNAGNASASA
On to B4, for which the “furin cleavage Z-score” value is 1.41 (7.5 min), 1.49 (15 min) and 0.115 (inactive) (30 min).

B5: HC1916 (peptide)
chain: CATTPCSGGWAGNASASA
For B5, the “furin cleavage Z-score” value is -1.1 (inactive) (7.5 min), -1.09 (inactive) (15 min) and -1.17 (inactive) (30 min).

B6: FS-1140 (peptide)
chain: CAMPKKTRRSAGNASASA
With B6, the “furin cleavage Z-score” value runs as follows: (7.5 min) 9.94 (active); (15 min) 11.9 (active); (30 min) 9.14 (active).

B7: FS-1478 (peptide)
chain: CARLCRKRRCAGNASASA
For the sequence B7, the “furin cleavage Z-score” value (7.5 min) was 5.9 (active), the “furin cleavage Z-score” value (15 min) was 6.48 (active) and the “furin cleavage Z-score” value (30 min) is 7.28 (active).

B8: HC388 (peptide)
chain: CARLASCRPLAGNASASA
In the case of B8, the “furin cleavage Z-score” value reads like this: (7.5 min) -0.427 (inactive); (15 min) -1.06 (inactive); (30 min) -2.04 (inactive).

B9: FU10 (peptide)
chain: CARAGRSKGTAGNASASA
Regarding B9, the “furin cleavage Z-score” value (7.5 min) was found to be 1.67, the “furin cleavage Z-score” value (15 min) worked out at 1.52 and the “furin cleavage Z-score” value (30 min) is 0.0134 (inactive).

B10: FS-2875 (peptide)
chain: CAPLKRSMSLAGNASASA
Take B10: the “furin cleavage Z-score” value was 2.28 (7.5 min), 0.41 (inactive) (15 min) and 0.484 (inactive) (30 min).

B11: HC1142 (peptide)
chain: CAWISSECTTAGNASASA
For the sequence B11, the “furin cleavage Z-score” value was -0.663 (inactive) (7.5 min), -0.247 (inactive) (15 min) and 0.84 (inactive) (30 min).

B12: FS-2883 (peptide)
chain: CARAGRSAPLAGNASASA
B12: the “furin cleavage Z-score” value is, setting by setting: (7.5 min) 2.27; (15 min) 5.01 (active); (30 min) 3.82 (active).

B13: FS-1990 (peptide)
chain: CARAGRSGKEAGNASASA
With B13, the “furin cleavage Z-score” value is 0.457 (inactive) (7.5 min), 0.0281 (inactive) (15 min) and -1.58 (inactive) (30 min).

B14: FS-2882 (peptide)
chain: CARAGRACEGAGNASASA
For the sequence B14, the “furin cleavage Z-score” value runs as follows: (7.5 min) 0.299 (inactive); (15 min) -0.431 (inactive); (30 min) 0.946 (inactive).

B15: HC1340 (peptide)
chain: CAGITGDNTTAGNASASA
For B15, the “furin cleavage Z-score” value reads like this: (7.5 min) 0.448 (inactive); (15 min) -1.88 (inactive); (30 min) -0.26 (inactive).

B16: FS-486 (peptide)
chain: CARAGRSKRTAGNASASA
For B16, the “furin cleavage Z-score” value is, setting by setting: (7.5 min) 10.8 (active); (15 min) 9.36 (active); (30 min) 7.48 (active).

B17: FS-2952 (peptide)
chain: CARIKRGNTTAGNASASA
Regarding B17, the “furin cleavage Z-score” value reads like this: (7.5 min) 4.9 (active); (15 min) 5.56 (active); (30 min) 4.43 (active).

B18: FS-2153 (peptide)
chain: CARKKKRQSLAGNASASA
For the sequence B18, the “furin cleavage Z-score” value reads like this: (7.5 min) 0.376 (inactive); (15 min) 0.239 (inactive); (30 min) 0.449 (inactive).

B19: FS-2953 (peptide)
chain: CARIKRRKSLAGNASASA
Turning to B19, the “furin cleavage Z-score” value runs as follows: (7.5 min) 2.28; (15 min) 3.44; (30 min) 5 (active).

B20: HC606 (peptide)
chain: CALLLAVFGPAGNASASA
On to B20, for which the “furin cleavage Z-score” value reads like this: (7.5 min) -1.28 (inactive); (15 min) -0.292 (inactive); (30 min) 0.343 (inactive).

B21: HC103 (peptide)
chain: CAVVCCVMSYAGNASASA
As to B21, the “furin cleavage Z-score” value is, setting by setting: (7.5 min) -1.06 (inactive); (15 min) -0.0414 (inactive); (30 min) -1.47 (inactive).

B22: FS-2982 (peptide)
chain: CARKSRWAKLAGNASASA
Turning to B22, the “furin cleavage Z-score” value (7.5 min) is -0.417 (inactive), the “furin cleavage Z-score” value (15 min) was 0.0632 (inactive) and the “furin cleavage Z-score” value (30 min) came out at 3.23.

B23: HC555 (peptide)
chain: CATFYGMWPLAGNASASA
On to B23, for which the “furin cleavage Z-score” value reads like this: (7.5 min) -1.22 (inactive); (15 min) -0.0659 (inactive); (30 min) 1.29.

B24: FS-1898 (peptide)
chain: CARIKRQHSSAGNASASA
Turning to B24, the “furin cleavage Z-score” value was 4.55 (active) (7.5 min), 5.06 (active) (15 min) and 4.01 (active) (30 min).

B25: HC2559 (peptide)
chain: CASTPCSAPLAGNASASA
Regarding B25, the “furin cleavage Z-score” value runs as follows: (7.5 min) -0.781 (inactive); (15 min) 0.424 (inactive); (30 min) 0.232 (inactive).

B26: FS-842 (peptide)
chain: CAPRSRARKLAGNASASA
Regarding B26, the “furin cleavage Z-score” value was 0.0836 (inactive) (7.5 min), 1.96 (15 min) and -0.483 (inactive) (30 min).

B27: FS-2954 (peptide)
chain: CARIKRSAPLAGNASASA
Consider B27, for which the “furin cleavage Z-score” value runs as follows: (7.5 min) 11.4 (active); (15 min) 11.4 (active); (30 min) 10.2 (active).

B28: FS-2990 (peptide)
chain: CARLKRLCSSAGNASASA
Regarding B28, the “furin cleavage Z-score” value by setting is: (7.5 min) 0.399 (inactive); (15 min) -0.446 (inactive); (30 min) 0.202 (inactive).

B29: FS-3156 (peptide)
chain: CARIKRSRKLAGNASASA
For B29, the “furin cleavage Z-score” value is 7.25 (active) (7.5 min), 9.58 (active) (15 min) and 9.07 (active) (30 min).

B30: FS-2110 (peptide)
chain: CARVWRATSSAGNASASA
Take B30: the “furin cleavage Z-score” value by setting is: (7.5 min) 1.3; (15 min) 0.783 (inactive); (30 min) 0.938 (inactive).

B31: HC2432 (peptide)
chain: CAEREVPCHRAGNASASA
Regarding B31, the “furin cleavage Z-score” value runs as follows: (7.5 min) 0.541 (inactive); (15 min) 0.603 (inactive); (30 min) 1.7.

B32: HC519 (peptide)
chain: CAEYVVLLFLAGNASASA
Take B32: the “furin cleavage Z-score” value is, setting by setting: (7.5 min) -0.402 (inactive); (15 min) 0.168 (inactive); (30 min) -0.326 (inactive).

B33: HC547 (peptide)
chain: CACFAWYLKGAGNASASA
Turning to B33, the “furin cleavage Z-score” value reads like this: (7.5 min) -1.21 (inactive); (15 min) -0.696 (inactive); (30 min) 0.991 (inactive).

B34: FS-2800 (peptide)
chain: CARRRRTALAAGNASASA
For B34, the “furin cleavage Z-score” value was 7.39 (active) (7.5 min), 9.46 (active) (15 min) and 7.26 (active) (30 min).

B35: FS-2080 (peptide)
chain: CARRRRRTAIAGNASASA
Regarding B35, the “furin cleavage Z-score” value was 4.79 (active) (7.5 min), 6.3 (active) (15 min) and 6.06 (active) (30 min).

B36: FS-2798 (peptide)
chain: CARRRRTAFAAGNASASA
Consider B36, for which the “furin cleavage Z-score” value reads like this: (7.5 min) 5.77 (active); (15 min) 8.03 (active); (30 min) 7.17 (active).

B37: HC1131 (peptide)
chain: CAAARVTAILAGNASASA
In the case of B37, the “furin cleavage Z-score” value was 0.0621 (inactive) (7.5 min), 1.08 (15 min) and -0.5 (inactive) (30 min).

B38: FS-2181 (peptide)
chain: CARRRRKVLAAGNASASA
For B38, the “furin cleavage Z-score” value runs as follows: (7.5 min) -0.244 (inactive); (15 min) 1.09; (30 min) 1.13.

B39: FS-2799 (peptide)
chain: CARRRRTAILAGNASASA
B39: the “furin cleavage Z-score” value reads like this: (7.5 min) 5.32 (active); (15 min) 8.15 (active); (30 min) 8.93 (active).

B40: HC943 (peptide)
chain: CALTHIDAHFAGNASASA
Turning to B40, the “furin cleavage Z-score” value reads like this: (7.5 min) -1.16 (inactive); (15 min) -1.18 (inactive); (30 min) -0.971 (inactive).

B41: HC660 (peptide)
chain: CAGLPVSARRAGNASASA
B41: the “furin cleavage Z-score” value is, setting by setting: (7.5 min) -1.44 (inactive); (15 min) -0.486 (inactive); (30 min) -0.384 (inactive).

B42: FS-2040 (peptide)
chain: CARKTRSARRAGNASASA
Turning to B42, the “furin cleavage Z-score” value reads like this: (7.5 min) 7.75 (active); (15 min) 10.4 (active); (30 min) 8.66 (active).

B43: FS-246 (peptide)
chain: CAGWKRARRAAGNASASA
For B43, the “furin cleavage Z-score” value was 10.7 (active) (7.5 min), 11 (active) (15 min) and 9.68 (active) (30 min).

B44: FS-3225 (peptide)
chain: CARKTRSHTAAGNASASA
In the case of B44, the “furin cleavage Z-score” value runs as follows: (7.5 min) 4.24 (active); (15 min) 5.12 (active); (30 min) 4.27 (active).

B45: FS-82 (peptide)
chain: CARATRARRAAGNASASA
B45: the “furin cleavage Z-score” value runs as follows: (7.5 min) 10.6 (active); (15 min) 10.6 (active); (30 min) 7.6 (active).

(Values after the supplement of paper PMC3545927.)
